# In PubChem BioAssay AID1030 (National Center for Advancing Translational Sciences (NCATS), 2008):
# Screen size: about 220,000 compounds; about 16,000 (7.3%) were called active. Where a call stands in place of a potency, no number is given. Not shown: some 25% with an inconclusive outcome. Only a selection was taken, and actives are over-represented in it overall. Unmarked numbers belong to inactive results. The call rests on the fitted dose curve; in most records, active means well fitted inhibition curve with a large enough effect (not every such curve was filed as active); inconclusive means small, poorly fitted or top-dose-only effect, or another doubt; inactive means no such curve, though single readings can be large or run the other way.
# Biological target: Aldehyde dehydrogenase 1A1 (Homo sapiens) (UniProt P00352)
# Sequence (P00352 whole entry, looked up): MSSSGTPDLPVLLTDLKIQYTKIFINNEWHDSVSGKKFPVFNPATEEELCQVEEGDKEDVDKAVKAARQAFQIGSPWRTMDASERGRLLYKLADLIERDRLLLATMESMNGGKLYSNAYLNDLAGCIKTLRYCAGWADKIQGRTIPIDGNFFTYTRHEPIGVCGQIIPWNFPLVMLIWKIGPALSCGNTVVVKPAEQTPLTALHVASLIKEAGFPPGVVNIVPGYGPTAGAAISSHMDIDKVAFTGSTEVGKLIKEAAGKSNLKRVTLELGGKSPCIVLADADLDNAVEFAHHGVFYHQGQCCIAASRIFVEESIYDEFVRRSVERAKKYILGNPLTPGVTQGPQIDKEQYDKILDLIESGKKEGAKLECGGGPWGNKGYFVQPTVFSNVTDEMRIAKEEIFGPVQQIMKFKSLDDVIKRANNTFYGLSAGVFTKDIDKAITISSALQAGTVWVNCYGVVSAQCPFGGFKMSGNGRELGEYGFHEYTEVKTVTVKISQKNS
# Assay: qHTS Assay for Inhibitors of Aldehyde Dehydrogenase 1 (ALDH1A1)
# Details: Purified ALDH1A1, NADH fluorescence, propionaldehyde substrate; series mostly up to 75.3 µM
# Potency means the concentration at half of the fitted maximal effect.
Compound,"activity, negative = inhibition",Potency
Cc1cc(C)n(-c2ccc3nncn3n2)n1,,inactive
COC(OC)c1ccnc(SCc2ccccc2Cl)n1,,inactive
O=C(Nc1cccc(Cl)c1)OCc1ccccn1,,inactive
O=C1CN(C(=O)CN2C(=O)NC3(CCCCC3)C2=O)c2ccccc2N1,,15.8 µM (active)
O=c1[nH]oc(O)c1-c1ncc(C(F)(F)F)cc1Cl,,inactive
COC(=O)C1=C(C)Nc2ncnn2C1c1cccnc1 (stereo not drawn),,inactive
COc1ccc(CCNC(=O)C(Sc2ccccn2)c2ccccc2)cc1OC (stereo not drawn),,inactive
CCOC(=O)c1cccc(NC(=O)CN(c2ccc(C)cc2)S(=O)(=O)c2c(C)noc2C)c1,,7.94 µM (active)
O=C1CSC(c2cccc(F)c2)N1c1ccccc1F (stereo not drawn),,14.1 µM (active)
O=C1CC(c2ccccc2)CC(O)=C1C=NCCN1CCOCC1 (stereo not drawn),,inactive
N=c1c2c3c(sc2ncn1N)CCCC3,,inactive
CC(Sc1nnnn1C1CCCCC1)C(=O)O (stereo not drawn),,inactive
CCNC(=O)CC1C(=O)N(c2ccc(F)cc2)C(=O)N1Cc1cccs1 (stereo not drawn),,inactive
O=C(Nc1ccon1)c1sc2ccccc2c1Cl,,inactive
Cc1ccc(O)c(CNc2nc3ccccc3n2C)c1,,inactive
COC(=O)c1sc(=S)n(-c2ccccc2)c1N,,7.08 µM (active)
Cc1cn(C2OC[C@@H](O)[C@@H]2CO)c(=O)[nH]c1=O (stereo partly drawn),,inactive
Cc1ccc(/C=N\n2c(-c3ccccc3)n[nH]c2=S)s1,,inactive
O=C1c2ccccc2S(=O)(=O)N1CC(O)Cn1c2ccccc2c2ccccc21 (stereo not drawn),,14.1 µM (active)
COc1ccc([N+](=O)[O-])cc1NC(=O)CC1SC(=Nc2cccc(C)c2C)N(/N=C(\C)c2ccc(C)cc2)C1=O (stereo not drawn),,inactive
Cn1cc([N+](=O)[O-])c(C(=O)Nc2cnn(Cc3ccc(F)cc3)c2)n1,,inactive
CC(/C=C/C1(O)C(C)CC(=O)CC1(C)C)OC1OC(CO)C(O)C(O)C1O (stereo not drawn),,inactive

Compound,"activity, negative = inhibition",Potency
CCN(CC)S(=O)(=O)c1ccc(OC(C)C)c(N)c1,,inactive
Cc1cc(NC(=O)Nc2ccccc2[N+](=O)[O-])no1,,inactive
COc1ccc(-c2csc(NC(=O)CCCc3cccs3)n2)cc1,,inactive
CC1=C(C(=O)Nc2ccc(Cl)cc2)C(c2ccco2)NC(=O)N1 (stereo not drawn),,inactive
CCOC(=O)N1CCN(Cc2nc(N)nc(Nc3ccc(C)cc3)n2)CC1,,inactive
CCOC(=O)Cc1ncccc1C(=O)Nc1ccc(OC(F)(F)F)cc1,,inactive
CCN(CC)CCNC(=O)C1c2ccccc2C(=O)N(C)C1c1cn(C)c2ccccc12 (stereo not drawn),,inactive
Cc1ccc(S(=O)(=O)N/N=C\c2cc3c(cc2[N+](=O)[O-])OCO3)cc1,,1.26 µM (active)
CCN(CC)C(=O)CS(=O)CC(=O)Nc1cc(OCCOC)c(Cl)cc1Cl (stereo not drawn),,inactive
CSc1ccc(CNCCN2CCOCC2)cc1,,inactive
CC1(C)CC(=O)C2=C(C1)Nc1cc(C(=O)c3ccccc3)ccc1NC2c1ccccn1 (stereo not drawn),,inactive
CCC1=C(C(=O)OC)C(c2cc(OC)ccc2OC)C(C#N)=C(N)O1 (stereo not drawn),,17.8 µM (active)
Cc1ccc(-c2cc(C(=O)NN)n[nH]2)o1,,inactive
CCOc1ccc(S(=O)(=O)Nc2ccc(S(=O)(=O)Nc3cc(OC)ccc3OC)cc2)cc1,,10 µM (active)
CCc1nnc(NC(=O)CCN(c2ccc(C)cc2)S(=O)(=O)c2ccccc2)s1,,inactive
CC(=O)c1ccccc1NC(=O)CC1(CC(=O)O)CCCCC1,,inactive
O=C(/C=C/c1cn(-c2ccccc2)nc1-c1ccc2c(c1)OCCO2)NCCCN1CCOCC1,,inactive
CCNC(=O)CN(c1ccc(C)cc1)S(=O)(=O)c1ccc(SC)cc1,,11.2 µM (active)
COC(=O)c1nn(-c2cccc(Cl)c2)ccc1=O,,inactive
CN(CCOc1ccc(Br)cc1)CC(=O)Nc1cccc(S(=O)(=O)NC2=NCCC2)c1,,inactive
O=C(CSc1nn(-c2ccc(F)cc2)c(=S)s1)NC1CCS(=O)(=O)C1 (stereo not drawn),,inactive
COc1cc(/C=N/O)ccc1OCc1ccc([N+](=O)[O-])cc1,,inactive

Compound,"activity, negative = inhibition",Potency
COc1cccc(Oc2ccc(N)cc2)c1,,inactive
Cc1cc(C)c2c(-n3cccc3)c(NC(=O)OCc3ccccc3)sc2n1,,inactive
Cc1cccc(C)c1OCC(=O)NC(Cc1c[nH]c2ccccc12)C(=O)O (stereo not drawn),,inactive
COc1ccc(OC)c(S(=O)(=O)Nc2ccccc2F)c1,,inactive
O=S(=O)(NCCc1ccc(F)cc1)c1cccc2cccnc12,,inactive
COc1ccc2c(c1)O[C@@H](c1ccc3c(c1)OCO3)[C@H](OC(=O)NCCc1ccc(OC)c(OC)c1)C2=O,,inactive
CCOC(=O)C(NC(C)=O)C(=O)Nc1ccc(OC)cc1 (stereo not drawn),,inactive
CCC1CCCCN1C(=O)CSc1nc(C)cc(C)n1 (stereo not drawn),,inactive
Cc1cc(C)nc(N2CCC(C(=O)Nc3ccc4c(c3)OCCO4)CC2)n1,,inactive
O=C(Nc1ccc(F)c([N+](=O)[O-])c1)C1CC(=O)N(Cc2ccccc2)C1 (stereo not drawn),,inactive
O=C(NCCc1ccc(F)cc1)c1n[nH]c2ccccc12,,inactive
O=C(Nc1ccccc1C(F)(F)F)N1CCCC1c1cccnc1 (stereo not drawn),,inactive
CN1C(=O)CC(N2CCN(c3ccccn3)CC2)C1=O (stereo not drawn),,inactive
Cc1cc(C)n(-c2nc(SCC(=O)N3CCCC3)c3c4c(sc3n2)CCCC4)n1,,14.1 µM (active)
O=C(NCc1ccc2c(c1)OCO2)c1ccc2c(c1)C(=O)N(CC1CCCO1)C2=O (stereo not drawn),,1.58 µM (active)
O=C(c1ccco1)N1CCN(C(=O)C2CC(c3ccc(F)cc3)=NO2)CC1 (stereo not drawn),,inactive
Cn1c(NN)nc2sc3c(c2c1=O)CCC3,,inactive
Cc1cc(C)cc(OCC(=O)O/N=C(\N)Cc2ccc([N+](=O)[O-])cc2)c1,,10 µM (active)
CC1CN(S(=O)(=O)c2ccc(C(=O)NN3CCN(C)CC3)cc2)CC(C)O1 (stereo not drawn),,inactive
CC(NC(=S)NC1CCCCC1)C(c1ccccc1)N1CCOCC1 (stereo not drawn),,inactive
COC(=O)Cc1ccc(NC(=S)NCc2ccco2)cc1,,inactive
Cc1nn(C)cc1/C=C1\CCC/C(=C\c2cn(C)nc2C)C1=O,,28.2 µM (active)

Compound,"activity, negative = inhibition",Potency
COc1ccc(Cl)cc1NC(=O)NC(C)C(C)(C)C (stereo not drawn),,inactive
c1c2c(cc3sc(N4CCCCC4)nc13)OCCO2,,20 µM (active)
O=C(CC(=O)N/N=C\c1ccc(F)cc1)NCCc1ccccc1,,inactive
N#C/C(=C(\O)C(F)(F)F)c1nnc2n1CCCCC2,,4.47 µM (active)
Cc1ccc(Oc2cc(NC(=O)CCCn3nc(C)c([N+](=O)[O-])c3C)cc([N+](=O)[O-])c2)cc1,,inactive
COc1cccc(C(=O)Nc2c3c(nn2-c2cccc(C)c2C)CS(=O)(=O)C3)c1OC,,inactive
O=C(Cc1ccccc1)NNC(=O)C1CCN(c2ncccn2)CC1,,inactive
CC(C)CNC(=O)C(=O)Nc1ccc(N(C)C)cc1,,inactive
Cc1c(/C=N\NC(=O)c2cc3ccccc3o2)c2ccccc2n1C,,inactive
CCCC(=O)C1CCN(Cc2ccccc2)CC1,,inactive
CC(C(=O)O)n1cnc2sc3c(c2c1=O)CCCC3 (stereo not drawn),,inactive
Cc1ccccc1NC(=O)CN1C(=O)N/C(=C\c2cccn2-c2cccc(C(=O)O)c2)C1=O,,inactive
Cc1c(Cl)cccc1NC(=S)NCc1ccc2c(c1)OCO2,,inactive
CSC1=N/C(=C\c2ccc3c(c2)OCO3)C(=O)S1,,inactive
O=c1c2ccccc2c(-c2ccccc2)nn1-c1ccccn1,,inactive
COCCn1nnnc1C(c1ccccc1Cl)N1CCN(c2ccccc2OC)CC1 (stereo not drawn),,inactive
O=C1CCC/C(=N\NC(=O)NC2CCCCC2)C1,,inactive
O=C(c1cccc(F)c1)N1CCC2(CC1)CCN(c1ccccc1)CC2,,inactive
CCCCN1C(=O)/C(=C(/C#N)C(N)=O)c2ccccc21,,7.08 µM (active)
CCCc1nc2sc3c(c2c(=O)n1NC(=O)CCCl)CCCC3,,14.1 µM (active)
COc1ccc(N(CC(=O)Nc2ccc(C)cc2C)S(=O)(=O)c2ccccc2[N+](=O)[O-])c(OC)c1,,inactive
COc1ccccc1N1CCN(CC(=O)NCCc2ccc(S(N)(=O)=O)cc2)CC1,,inactive

Compound,"activity, negative = inhibition",Potency
CC1CCN(S(=O)(=O)c2ccc(S(=O)(=O)NCc3ccco3)cc2)CC1,,inactive
CN1CCCN(C(=O)C2CCCCC2)CC1,,inactive
Cc1ccc(N(C(=O)Cc2cccs2)C2C=CS(=O)(=O)C2)cc1Cl (stereo not drawn),,inactive
COc1ccc(CCn2nnnc2C(c2ccccc2)N2CCN(C)CC2)cc1OC (stereo not drawn),,inactive
O=C(NC1CC1)c1ccc(-c2ccccc2)cc1,,inactive
S=c1[nH]nc(-c2ccccc2)n1/N=C/c1c[nH]c2ccccc12,,inactive
CCOC(=O)CN1C(=O)C(O)(CC(=O)c2ccccn2)c2ccccc21 (stereo not drawn),,0.224 µM (active)
COc1ccc(N2C(=O)C(CC(=O)Nc3ccccc3)N(Cc3ccc(OC)c(OC)c3)C2=O)cc1 (stereo not drawn),,inactive
CCn1cc(/C=C2/SC(=S)NC2=O)c(C)n1,,inactive
C/C(Cl)=C\Cn1c(Nc2cccc(C)c2)nc2c1c(=O)n(C)c(=O)n2C,,20 µM (active)
CSc1nc2nc(-c3cccc(C(F)(F)F)c3)ccn2n1,,inactive
CCCCCCCCCCCCCCCCO,,inactive
COC(=O)CCCC1=CC2=CC(=O)C(C)(OC(=O)c3cccs3)C(=O)C2=CN1CC1CC1 (stereo not drawn),-4.48% [at 13.5 µM],
CC(C)(C)C(=O)N(Cc1ccccc1)c1ccccn1,,inactive
Cc1c(NC(=O)/C=C/C(=O)O)cccc1[N+](=O)[O-],,25.1 µM (active)
CC1CCCC(C)N1/N=C/c1ccccc1OC(F)F (stereo not drawn),,inactive
Cc1cccc(NC(=O)Nc2ccc3c(c2)OCO3)n1,,inactive
O=C(NNC(=S)NCc1ccccc1)c1ccc(OC(F)F)cc1,,inactive
O=C(N/N=C\c1cc(Br)c(Br)o1)C1COc2ccccc2O1 (stereo not drawn),,17.8 µM (active)
N#Cc1c(NC(=O)CSc2nc3ccccc3c(=O)n2Cc2ccco2)sc2c1CCCC2,,25.1 µM (active)
